KB-V1 cytotox: qHTS assay for MDR1-selective chemotherapeutics: Primary screen using the drug-selected MDR subline cells KB-V1; KB-V1 MDR cells viability, CellTiter-Glo, 72 h; Potency, µM (doses to about 46.1 µM), usual class: cytotoxic; actives 3.4% (n = 400,000); AID 1347076, 2019; also: potency is read from the fitted curve at half-maximal effect; % is scaled to controls: 0 for no effect and ±100 for the full control effect; nearly all actives have a fitted effect of over 60% in size
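Compound-treated KB-V1 multidrug-resistant cells, 72 h, 37 degrees C; viability by CellTiter-Glo. Fitted qHTS curves give the values.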
IL-1B inflam inh: qHTS for Inhibitors of Inflammasome Signaling: IL-1-beta AlphaLISA Primary Screen | activity change, % at 57.5 µM | actives 4.7% (n = 360,000) | THP-1 LPS/ATP IL-1B secretion, AlphaLISA, 16 h; active compounds read low; in the data active = activity change below about -50%; inconclusive = mostly about -30% to -49%; also: % is scaled to controls: 0 for no effect and ±100 for the full control effect
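THP-1 cells pretreated 1 hr with compounds (up to 57.5 uM final), then stimulated with LPS (250 ng/mL final) plus ATP (1.25 mM final); secreted IL-1B measured by AlphaLISA after 16 hr, decreased signal indicating inhibition.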
KB-3-1 tox: qHTS assay for MDR1-selective chemotherapeutics: Primary screen using the parental adenocarcinoma cell KB-3-1; KB-3-1 viability, CellTiter-Glo ATP luminescence, 72 h; Potency, µM (top dose mostly 46.1 µM), hits mostly cytotoxic; actives 1.4% (n = 400,000); also: potency is read from the fitted curve at half-maximal effect; % is scaled to controls: 0 for no effect and ±100 for the full control effect; nearly all actives have a fitted effect of over 60% in size
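Parental KB-3-1 adenocarcinoma cells in phenol-red-free DMEM with 10% FBS were pin-treated with compounds at several concentrations, incubated 72 h at 37 °C, and viability read by CellTiter-Glo luminescence; concentration-effect curves were fitted after normalization.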
SW480 rerep: A quantitative high throughput screen for small molecules that induce DNA re-replication in SW480 colon adenocarcinoma cells; Potency, µM (top dose mostly 46.1 µM), inactives show top-dose re-replication activation, usual class: activators; SW480 DNA re-replication, Hoechst DNA content imaging, 48 h; AID 624297, 2012; actives 1.8% (n = 340,000); also: potency is read from the fitted curve at half-maximal effect; % of control where 0% means no effect; nearly all actives have a fitted effect of over 55% in size
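Quantitative HTS format with DMSO vehicle controls; 48 hr drug incubation at 37 C, then 40 min Hoechst staining and scanning imager measurement at 405 nm excitation.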
MCF10A rereplic: A quantitative high throughput screen for small molecules that induce DNA re-replication in MCF 10a normal breast cells. MCF 10A DNA re-replication, Hoechst nuclear intensity, 48 h. Potency, µM (doses to about 46.1 µM), for the others: at the top dose activity, positive = re-replication, actives largely listed as activators. actives 2.9% (n = 350,000). AID 624296, 2012; also: potency is read from the fitted curve at half-maximal effect; % of control where 0% means no effect; nearly all actives have a fitted effect of over 50% in size
* marks the source's active call; other numbers are inactive results; i = inactive; ? = inconclusive; . = no result shown; [ ] = dose if it differs, or a comment. Shown are actives, neighbours in structure and some others; about 9.9% of the full set was active somewhere. Unless noted, calls follow the shape of the dose curve; as a rule, active = well fitted curve in the direction sought with a large enough effect; inconclusive = small, poorly fitted or top-dose-only effect, or another doubt; inactive = no such curve, though single readings can be large; an effect the other way counts as inactive or inconclusive.

SMILES	KB-V1 cytotox	IL-1B inflam inh	KB-3-1 tox	SW480 rerep	MCF10A rereplic
Cc1cccn2c(=O)c3cc(C(=O)NCCc4ccccc4)c(=N)n(CC4CCCO4)c3nc12 (stereo not given)	i	17	i	-5%	?
CC(=O)O[C@@H]1C[C@H]2C(C)(C)C(=O)C=C[C@]2(C)[C@H]2CC[C@@]3(C)[C@H](c4ccoc4)OC(=O)[C@H]4O[C@]43[C@@]21C	?	4	?	4.1µM*	?
COc1ccc(Br)cc1CSC(=N)N	i	-88*	i	-4%	-7%
CCOC(=O)N1CCC(NC(=O)c2cc(S(=O)(=O)N(CC)CC)ccc2F)CC1	?	-17	i	0.73µM*	-13%
COc1ccc(N2CC(C(=O)Nc3c4c(nn3-c3ccccc3)CS(=O)(=O)C4)CC2=O)cc1 (stereo not given)	i	i	i	?	?
COc1ccc(-c2oc(NC(=O)CCl)c(C#N)c2-c2ccc(OC)cc2)cc1	?	-93*	?	?	?
CC1=CC2C(C(O)CC3(C)C2CC(C)C32OCOC23COCO3)C2(C)C/C(=C\O)C(=O)C=C12 (stereo not given)	?	-104*	?	15µM*	4.6µM*
CCCOC1(C(F)(F)F)NC(=O)N(c2ccc(Cl)cc2)C1=O (stereo not given)	i	.	i	.	.
O=C(NC1CCCCC1)N1CCCC(c2nc(-c3cccs3)no2)C1 (stereo not given)	i	-1	i	26%	?
CC(C)CC1NC(=O)C(CCCN)NC(=O)C(C(C)C)NC(=O)C2CCCN2C(=O)C(Cc2ccccc2)NC(=O)C(CC(C)C)NC(=O)C(CCCN)NC(=O)C(C(C)C)NC(=O)C2CCCN2C(=O)C(Cc2ccccc2)NC1=O (stereo not given)	.	.	.	-7%	?
CCOc1ccc(CN2CCN(Cc3cccc4c3OCO4)CC2CCO)cc1 (stereo not given)	i	-4	i	-4%	7%
COc1ccc(C2C(C(C)=O)=C(O)C(=O)N2c2nc3ccccc3s2)cc1OC (stereo not given)	i	0	i	?	2.3µM*
CC(Sc1nnc2ccccn12)C(=O)Nc1ccc2c(c1)OCO2 (stereo not given)	i	-13	i	-1%	1%
CCCCOc1cccc2c(=O)n(CC(=O)Nc3ccc4c(c3)OCCO4)ccc12	?	-13	?	.	.
Cc1ccc2c(c1)C(c1ccc(F)cc1)N(C(=O)c1ccc(S(=O)(=O)N3CCCCC3)cc1)CC(=O)N2 (stereo not given)	?	.	i	.	.
O=[N+]([O-])c1ccc2nc(-c3ccccc3)cc(-c3ccccc3)c2c1	i	5	i	-4%	-1%
CC(=O)N1CC(=O)N=C1SCC(=O)Nc1nc(-c2ccccc2)c(-c2ccccc2)s1	i	-77*	i	2%	21µM*
O=C(Nc1cccc([N+](=O)[O-])c1)c1[nH]ncc1Cl	23µM*	-7	i	20%	3%
COc1ccc(NCc2nc3ccccc3n2CCOc2ccc(C)cc2)cc1	?	-95*	?	4%	21µM*
Cc1cc(C)c(S(=O)(=O)c2cccc(Cl)c2)c(=O)[nH]1	i	7	i	0%	-2%
COC(=O)C(Cc1ccc(OC(=O)c2ccc(C)cc2)cc1)N1Cc2ccccc2C1=O (stereo not given)	i	1	i	2%	-3%
COc1ccccc1NC(=S)N(Cc1ccc(C)cc1)Cc1ccccn1	i	23	i	-1%	1%
CCCN1C(=O)c2oc3cc(C)cc(C)c3c(=O)c2C1c1ccc(F)cc1 (stereo not given)	i	.	i	.	.
Cc1ccc2c(c1)C1(C(=O)N2)N2CCCC2C(C(=O)c2ccc3ccccc3c2)C12C(=O)Nc1ccccc12 (stereo not given)	i	-86*	i	?	?
COc1ccc(OCC(=O)N2c3ccc(C)cc3C3CN(C)CCC32)cc1 (stereo not given)	i	6	i	14%	-5%
SMILES	KB-V1 cytotox	IL-1B inflam inh	KB-3-1 tox	SW480 rerep	MCF10A rereplic
CN(Cc1cccs1)c1nc(-c2cccnc2)nc2ccccc12	?	-92*	?	2%	?
CCCNC(=O)C1(CC2CC(c3ccccc3)=NO2)CCN(C(=O)CCCCCBr)CC1 (stereo not given)	i	-1	i	?	-2%
CC(C)(C)C(=O)CSc1n[nH]c(-c2ccccc2)n1	i	.	i	.	.
Cc1ccc(S(=O)(=O)c2nc(S(C)(=O)=O)sc2N2CCCCCC2)cc1	6.5µM*	-54*	i	-7%	4%
Cc1ccccc1NC(=O)Cn1c(=O)n(CCc2ccccc2)c(=O)c2sc3ccccc3c21	i	.	i	.	.
O=C(N/N=C/c1c(-c2ccccc2)[nH]c2ccccc12)c1cccnc1	i	?	?	23µM*	?
CC(C)CC(N)c1csc(Nc2ccc(C(F)(F)F)cn2)n1 (stereo not given)	16µM*	-54*	?	.	.
COc1ccc(-c2ccc(C(=O)NCc3ccco3)c3occc23)c(C)c1	?	-53*	i	.	.
Cc1cc(C)c(Nc2cc(S(=O)(=O)O)c(N)c3c2C(=O)c2ccccc2C3=O)c(C)c1	i	-55*	i	-16%	?
Cc1cc(C)c(NC(=O)c2cccc3c2C(=O)N(C2CCCCC2)C3)c(C)c1	?	0	21µM*	-7%	?
COc1ccnc(Oc2ccccc2)c1C(N)=O	i	-4	i	-8%	1%
Cn1c(N2CCCCC2)nc2c1c(=O)[nH]c(=O)n2C	i	28	i	-11%	1%
CC1CCN(CCCNC(=O)c2coc3nc4ccccc4nc23)CC1	i	-11	i	8%	15µM*
O=C(CN(Cc1ccc(Cl)cc1)C(=O)CNS(=O)(=O)c1ccc(F)cc1)NCC1CCCO1 (stereo not given)	i	-16	i	-4%	2%
O=C(c1cn(-c2ccccc2)nc1-c1cccnc1)N1CCCC(C(F)(F)F)C1 (stereo not given)	?	-20	i	0%	1%
Cc1ccccc1OCC(=O)Nc1ccc(Cc2ccncc2)cc1	i	-77*	i	1%	13%
Cc1ccc(Cl)cc1N1CCN(C(=O)CCCn2c(=O)c3cccn3c3cccnc32)CC1	?	-9	i	?	16µM*
O=C(Nc1ccccc1)Nc1cc(Cl)cc(Cl)c1	?	-82*	?	16%	?
CCN(CC)C(=O)[C@H]1C[C@H](CC(=O)NCCCn2ccnc2)C(=O)N2CCc3c([nH]c4cc(CCC(=O)N(C)C)ccc34)[C@]12C	i	-10	i	7%	-4%
COc1ccc(NC(=O)CN(c2ccc(C)cc2)S(=O)(=O)c2c(C)nn(C)c2C)cc1OC	13µM*	0	?	0%	4%
